Structures are written as SMILES. The source made the active and inactive calls. The rule behind the calls is not given here.

39 compounds from PubChem BioAssay (NCATS) can be followed below.
Potency is the fitted concentration of half-maximal effect.

This assay deals with HIV-1 nucleocapsid protein NCp7 (binding to TG oligonucleotide). Nature of the assay: HIV Nucleocapsid (AID 346).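 Note: potency is for inhibitors that block NC binding and lower polarization.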 The conditions noted are these: HIV-1 NC / fluorescein-TGTGTGTG probe, fluorescence polarization. In outline: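 HIV-1 NC (100 nM) binding to fluorescein-labelled ssDNA TG4xF (10 nM) in Hepes pH 7.5, 250mM NaCl, 1uM ZnCl2, TCEP and 2-mercaptoethanol; compounds pin-transferred, 1 hr room temperature, fluorescence polarization read on CCD imager.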
(Polarisation of emitted light reports the rotation of a fluorescent probe.)
Take `CS(=O)(=O)Nc1cccc(-c2nc(Nc3ccccc3)c3ccccc3n2)c1`: the Potency is > 20 µM (inactive).
Next, `O=C(c1cccc(F)c1)N1CCC2(CC1)CCN(c1ccncc1)CC2`: > 20 µM (inactive); `CN(C)Cc1ccccc1-c1cc(NCc2cccs2)ncn1`: > 20 µM (inactive).
Regarding `COCCn1c(=O)cnc2cnc(N3CCOCC3)nc21`, the Potency was > 20 µM (inactive).
For `COc1ccccc1-c1nc(Nc2ccncc2)c2ccccc2n1`, the Potency was > 20 µM (inactive).
Next, `O=c1c(-c2ccc(Cl)cc2)nc2cnc(N3CCNCC3)nc2n1CCc1ccccc1`: > 20 µM (inactive); `COCC(=O)N1CCC2(CC1)CCN(c1ccc(-c3ccccc3)cc1)CC2`: > 20 µM (inactive); `COc1cccc(Nc2ncc3nc(-c4ccccc4)c(=O)n(Cc4cccs4)c3n2)c1`: > 20 µM (inactive).
For the compound `O=C(c1cnccn1)N1CCC[C@@]2(CCN(Cc3ccncc3)C2)C1`, the Potency was > 20 µM (inactive).
Next, `COc1ccc(-n2c(=O)c(-c3cccc(Cl)c3)nc3cncnc32)cc1`: > 4 µM (inactive).
Turning to `Cc1ccccc1-c1nc(N2CCNCC2)c2ccccc2n1`, the Potency is > 20 µM (inactive).
Next, `COc1ccc(C(=O)N2CCC3(CCN(Cc4ccc(C#N)cc4)CC3)CC2)cc1`: > 20 µM (inactive); `COc1ccc(NC(=O)N2CCC3(CC2)CCN(S(C)(=O)=O)CC3)cc1`: > 20 µM (inactive); `c1ccc(Nc2ncncc2-c2ccc3c(c2)OCO3)cc1`: > 20 µM (inactive).
Regarding `CN(C)c1ccc(-c2nccc(NCCN3CCOCC3)n2)cc1`, the Potency was > 20 µM (inactive).
As for `CN(C)c1ccc(-c2nc(NCCN3CCOCC3)c3ccccc3n2)cc1`, the figure is > 20 µM (inactive); as for `Cc1cccc(CNc2nc(-c3cccc(NS(C)(=O)=O)c3)nc3ccccc23)c1`, > 20 µM (inactive); as for `O=C(Oc1ccccc1)N1CCC2(CCCN(c3cccc(-c4ccccc4)c3)C2)CC1`, > 20 µM (inactive).
On to `COC(=O)N1CCC2(CCCN(C(c3ccccc3)c3ccccc3)C2)CC1`, for which the Potency was > 20 µM (inactive).
Next, `CN1CCN(c2ncc3nc(-c4cc(F)cc(F)c4)c(=O)n(C4CC4)c3n2)CC1`: > 20 µM (inactive); `COCC(=O)N1CCC2(CCCN(c3ccncc3)C2)CC1`: > 20 µM (inactive); `O=C(c1cc(C(F)(F)F)cc(C(F)(F)F)c1)N1CCC[C@@]2(CCN(Cc3nccs3)C2)C1`: > 20 µM (inactive).
Next, `COc1ccc(CNc2cc(-c3ccccc3C)ncn2)c(OC)c1`: > 20 µM (inactive); `Clc1ccccc1-c1nccc(NCCN2CCOCC2)n1`: > 20 µM (inactive); `N#Cc1cccc(NC(=O)N2CCCC3(CCN(C(=O)c4cccc(F)c4)CC3)C2)c1`: > 20 µM (inactive).
In the case of `Cc1cccc(CNc2ncnc3ccc(-c4ccoc4)cc23)c1`, the Potency was > 20 µM (inactive).
As for `COc1cccc(-c2cc(N(C)Cc3ccco3)ncn2)c1`, the figure is > 20 µM (inactive); as for `COc1ccc(-c2nc3cnc(N(C)C)nc3n(Cc3ccc(F)cc3)c2=O)cc1`, > 20 µM (inactive).
As for `CN1CCN(c2ncc3nc(-c4cccs4)c(=O)n(CCC#N)c3n2)CC1`, the figure is 15.3 µM (inactive); as for `CN(C)c1ncc2nc(-c3cccs3)c(=O)n(C)c2n1`, > 4 µM (inactive).
As for `FC(F)(F)c1ccccc1-c1cncnc1Nc1ccccc1`, the figure is > 20 µM (inactive); as for `O=C(Nc1ccccc1)N1CC2(CCN(C(=O)c3cc(C(F)(F)F)cc(C(F)(F)F)c3)CC2)C1`, > 20 µM (inactive).
Consider `CN1CCN(c2ncc3nc(-c4cccc(C#N)c4)c(=O)n(C)c3n2)CC1`, for which the Potency is > 20 µM (inactive).
For the compound `Cc1cnc(CNc2ncnc3ccc(-c4ccccc4CN(C)C)cc23)cn1`, the Potency is > 20 µM (inactive).
Next, `N#Cc1cccc(-c2nccc(NCc3ccccc3)n2)c1`: > 20 µM (inactive).
For `COc1cccc(Cn2c(=O)c(-c3cccs3)nc3cnc(N4CCN(C)CC4)nc32)c1`, the Potency was > 4 µM (inactive).
Next, `CN(C)Cc1ccccc1-c1cc(NCc2ccccc2)ncn1`: > 20 µM (inactive); `c1cncc(CNc2nc(-c3ccc4c(c3)OCO4)nc3ccccc23)c1`: > 20 µM (inactive).
For `c1ccc(-c2ccc(N3CC[C@@]4(CCCNC4)C3)cc2)cc1`, the Potency is > 20 µM (inactive).
